Results: PubChem BioAssay AID485314 (National Center for Advancing Translational Sciences (NCATS), 2010)
The whole screen tested about 340,000 compounds, of which about 4,500 (1.3%) were called active. Inconclusive results (about 5%) are left out. The sample holds actives, similar compounds and a random draw of the others, so the mix is not that of the screen. Values without a mark were called inactive. The call rests on the fitted dose curve; in most records, active means well fitted inhibition curve with a large enough effect; inconclusive means small, poorly fitted or top-dose-only effect, or another doubt; inactive means no such curve, though single readings can be large or run the other way.

Target: DNA polymerase beta (Homo sapiens) (UniProt P06746)
Experiment: qHTS Assay for Inhibitors of DNA Polymerase Beta
Settings: Pol beta primer extension/strand displacement, fluorescence kinetic; series mostly up to 114 µM; activity change, negative = inhibition: at the top concentration
From the text: The base excision repair system in human cells is a target for therapeutic modulation of the response to irradiation treatment and DNA-damaging drugs. A key enzyme in this system is the bi-functional DNA polymerase known as DNA polymerase Beta (Pol Beta). The following is a homogeneous kinetic assay to study the primer extension and strand-displacement reaction catalyzed by pol beta.
A stepwise description of the 1536-well assay is shown in next Table. Three microliters of reagents (buffer in column 3 and 4 as negative control and 10 nM Pol beta in columns 1, 2, and 5-48) was dispensed into 1,536-well black solid-bottomed plate. Compounds (23 nL) were transferred via Kalypsys pin tool equipped with 1536-pin array (10 nL slotted pins, V&P Scientific, San Diego, CA). The plates were incubated for 15 min at room temperature, and 1 uL substrate (50 nM final concentration) were added to start the reaction and immediately read at 0 min read on Viewlux reader. The plate were further incubated for 10 min at room temperature, and then read on Viewlux again. Throughout the screen, reagent bottle and all liquid lines were chilled and made light-tight to minimize reagent degradation. All screening operations were performed on a fully integrated robotic system (Kalypsys, San Diego, CA) containing one RX-130 and two RX-90 anthropomorphic robotic arms (Staubli, Duncan, SC). Library plates were screened starting from the lowest and proceeding to the highest concentration, and a double-dipping step of the highest concentration was required to access higher concentrations of compounds. Vehicle-only plates, with DMSO being pin-transferred to the entire column 5-48 compound area, were inserted uniformly at the beginning and the end of each library in order to monitor for and record any shifts in the background, which can be affected by reagent dispensers or loss in enzyme activity overtime. Screening data were corrected, normalized, and concentration-effect relationships were derived by using publicly-available curve fitting algorithms developed in-house (http://ncgc.nih.gov/pub/openhts). A four parameter Hill equation was fitted to the concentration-response data by minimizing the residual error between the modeled and observed responses.
On the % scale 0 is the no-effect control and ±100 the full control effect; potency means the concentration at half of the fitted maximal effect.

| SMILES | activity change, negative = inhibition [%] | Potency |
| --- | --- | --- |
| Cc1ccc(NNC(=O)C2CCC2)cc1C | -17.5 |  |
| Cc1cnc(C(=O)N2CCCC(C(=O)c3ccc(C(F)(F)F)cc3)C2)cn1 (configuration not stated) |  | 14.1 µM (active) |
| COc1ccc(CNC(=O)c2cc3c(-c4ccccc4F)nn(C)c3s2)c(OC)c1 | 1.71 |  |
| CCn1cc2nc(SCc3ccccc3Cl)n(CCc3ccccc3)c(=O)c2n1 | 1.98 |  |
| CCOc1ccc(NC(=O)C/C(C)=N/NC(=O)Cc2cccs2)cc1 | 31 |  |
| O=C(OCc1cc(=O)n2nc(C3CC3)sc2n1)c1ccccc1Cl | 15.1 |  |
| c1ccc2cc3c(NCCN4CCOCC4)ccnc3cc2c1 |  | 14.1 µM (active) |
| COc1ccc(/C=C/C(=O)c2ccc(NS(=O)(=O)c3ccc(C)cc3)cc2)cc1O | -14.9 |  |
| CCc1cccc(-n2nnc(-c3nsc(NC(=O)c4ccc(C)cc4)n3)c2C)c1 | -13.5 |  |
| Cc1cccc(NC(=O)CSc2nnc(-c3ccco3)o2)c1 |  | inactive |
| CSc1nn(Cc2cccc(C)c2)c(N)c1S(=O)(=O)c1ccccc1 | -2.02 |  |
| CCOC(=O)CCCNC(=O)COC(=O)/C=C/c1ccc2c(c1)OCO2 | 3.45 |  |
| CC(C)c1ccc(Nc2nnc(SCC(=O)c3nnc(-c4ccccc4)o3)s2)cc1 |  | 39.8 µM (active) |
| O=C(COC(=O)c1ccco1)NCc1ccc(Cl)cc1 | -9.59 |  |
| Cc1cc(=O)oc2ccc(OCC(=O)O)cc12 | -0.812 |  |
| Cc1cccc(C2CC(=O)Oc3c2c(=O)n(C)c2ccccc32)c1 (configuration not stated) | 0.545 |  |
| O=C(O)c1ccc(Cn2c(SCc3ccc(F)cc3)nc3ccncc32)cc1 | 6.07 |  |
| COC(=O)c1ccc(NC(=O)CSc2n[nH]c(-c3ccccc3)n2)cc1 | -20 |  |
| Cc1ccc(CCNC(=O)c2ccc(CNS(=O)(=O)c3ccc(C)cc3)cc2)cc1 | 30 |  |
| Cc1ccsc1/C=N/Nc1ccc(Cl)nn1 | 6.83 |  |
| CCCNC(=S)N1CCCC(c2nc3ccccc3[nH]2)C1 (configuration not stated) | 32.4 |  |
| CC(=O)NC1C(Oc2ccc(C=O)cc2)OC(COC(C)=O)C(OC(C)=O)C1OC(C)=O (configuration not stated) |  | 39.8 µM (active) |
| Cc1ccc(N=C2NC(=O)/C(=C/C=C/c3ccco3)S2)cc1C |  | 10 µM (active) |
| O=c1nc(N/N=C/c2ccco2)cn[nH]1 |  | 11.2 µM (active) |
| CCCCN(CCCNC(=O)c1cc(Nc2ccccc2OC)nc2ccccc12)c1ccccc1 | 29.1 |  |

| SMILES | activity change, negative = inhibition [%] | Potency |
| --- | --- | --- |
| COC(=O)c1ccc(C2C(C(=O)Nc3ccccc3)=C(C)Nc3nc4ccccc4n32)cc1 (configuration not stated) | -9.73 |  |
| O=C(NCc1ccccc1)c1ccc2c(c1)nc1n2CCCCC1 | 2.98 |  |
| COCCCNC(=O)c1ccc(NC(=O)c2nsc3ccccc23)cc1 | -0.898 |  |
| Cc1nn(CC(=O)O)c(=O)c2cc3cc(F)ccc3n12 | 16.8 |  |
| CC(=O)c1ccc(S(=O)(=O)N2CCC3(CC2)OCCO3)cc1 | 8.96 |  |
| Cc1cccc(N2CCN(C(=O)CCSCc3ccccc3F)CC2)c1C | -1.73 |  |
| CCOc1ccc(N(C)S(=O)(=O)c2cc(-c3cnc(C)o3)ccc2OC)cc1 | 3.9 |  |
| COc1ccc(-c2noc(CSc3nnc(-c4ccccc4)n3-c3ccc(F)cc3)n2)c(OC)c1 | 2.59 |  |
| CCOc1ccccc1CNC(=O)c1ccc(-n2c(C)cc3c2CCC(C)C3)cc1 (configuration not stated) | -5.46 |  |
| Cc1cccc(C)c1Nc1nnc(SCC(=O)Nc2sccc2C#N)s1 | -26.1 |  |
| CCCOc1ccc(C2c3c(-c4ccccc4O)n[nH]c3C(=O)N2Cc2cccnc2)cc1 (configuration not stated) | -3.35 |  |
| CNc1ccc(-c2nc(-c3ccco3)no2)cc1[N+](=O)[O-] | 10.7 |  |
| CN(C(=O)c1ccc2c(c1)N(Cc1cccc(Cl)c1)C(=O)c1ccccc1S2=O)C1CCCCC1 (configuration not stated) | 4.04 |  |
| Cc1ccc(-n2ncc3c(NCCCn4ccnc4)ncnc32)cc1Cl | 0.21 |  |
| CCc1ccc(NC(=O)Cn2nnc(C(=O)NCc3ccc(OC)cc3)c2N)cc1 | 31.3 |  |
| CCOC(=O)c1c(C)[nH]c(CCC(=O)Nc2ccc(OC)c(OC)c2)c1C | 4.37 |  |
| O=C(CS(=O)(=O)c1cccc2nsnc12)N1CCN(c2cccc(Cl)c2)CC1 | -19.8 |  |
| O=C(CSc1ncc(CO)n1Cc1ccc(Cl)cc1)NCc1ccc(F)cc1 | 21.7 |  |
| CCOc1ccc(-n2c(O)c(/C=N/Nc3nnc(C)c(=O)[nH]3)c3ccccc3c2=O)cc1 |  | 56.2 µM (active) |
| O=S(=O)(NCC(c1ccccc1)N1CCc2ccccc21)c1ccccc1 (configuration not stated) | 24.4 |  |
| O=[N+]([O-])C(=c1ccc2c(c1)N1C3=C(CCCC3)CC3CCCCC31N=2)[N+](=O)[O-] (configuration not stated) |  | 39.8 µM (active) |
| O=C(CCc1ccccc1)NCCc1cccs1 | 16.8 |  |
| CCC(C)NC(=O)CSC1=Nc2ccccc2C2=NC(CCC(=O)NCc3ccco3)C(=O)N12 (configuration not stated) | 11.3 |  |
| S=C(NCc1ccc2c(c1)OCO2)NCc1ccco1 | 1.93 |  |
| N#Cc1ccsc1NC(=O)CN1CCN(S(=O)(=O)c2cc(Cl)ccc2Cl)CC1 | -2.37 |  |

| SMILES | activity change, negative = inhibition [%] | Potency |
| --- | --- | --- |
| C[N+](C)(CCCCCC[N+](C)(C)CCCN1C(=O)c2cccc3cccc(c23)C1=O)CCCN1C(=O)c2cccc3cccc(c23)C1=O |  | 2.38 µM (active) |
| CCOc1ccccc1C(=O)NC1(C(F)(F)F)C(=O)Nc2c1c(=O)[nH]c(=O)n2-c1ccc(F)cc1 (configuration not stated) | 0.604 |  |
| Cc1cc(C)n2nc(SCC(=O)NC(=O)NCc3ccco3)nc2n1 | -25.1 |  |
| COc1cccc(NC(=O)CSc2cc(=O)n(C)c3ccc(Cl)cc23)c1 | 17.1 |  |
| Oc1c(C(c2ccccc2Cl)N2CCOCC2)sc2nc(-c3ccco3)nn12 (configuration not stated) | -23.3 |  |
| Cc1nnc(NC(=O)/C=C/c2ccco2)s1 |  | 31.6 µM (active) |
| COc1ccc(-c2c(C)c3ccc(O)c(CN4CCCC4)c3oc2=O)cc1OC | 1.07 |  |
| O=C(CSc1ncc(-c2ccccc2)[nH]1)Nc1ccc(F)cc1F | 1.98 |  |
| COc1ccc(C(=O)NNC(=S)NC(=O)c2ccccc2)cc1 | 0.641 |  |
| CCCc1cc(=O)n2[nH]c(NCc3ccc(CC)cc3)nc2n1 | 3.13 |  |
| Cc1ccc(-c2cc(C(=O)N/N=C/C=C/c3ccccc3)n[nH]2)o1 |  | 17.8 µM (active) |
| COc1ccc(C)cc1Nc1nc2ccccc2c2nnc(C)n12 | -0.842 |  |
| Cc1ccc(OCCn2c(CNc3ccccc3C)nc3ccccc32)cc1 | -1.75 |  |
| O=C(Cc1ccc(F)cc1)N/N=C/c1ccc2c(c1)OCO2 | 90.3 |  |
| O=S(=O)(c1ccccc1)c1nc(-c2ccc(Cl)cc2Cl)oc1N1CCCCC1 | 2.22 |  |
| O=C(Nc1ccc2nc(SCCOc3ccccc3)sc2c1)c1ccco1 | 6.94 |  |
| Cc1c(CC(=O)N2CCN(C(=O)C3COc4ccccc4O3)CC2)c(=O)oc2c(O)c(O)ccc12 (configuration not stated) |  | 0.794 µM (active) |
| CC(=O)c1cccc(Nc2ccc3cc(S(=O)(=O)N4CCC(C)CC4)ccc3n2)c1 | -0.0137 |  |
| CCN(CC)CCOc1ccc2c(c1)C(=NNC(=O)c1ccccn1)c1cc(OCCN(CC)CC)ccc1-2 |  | 2.82 µM (active) |
| CCc1nnc(SCC(=O)Nc2cc(OC)ccc2OC)nc1CC | 23.5 |  |
| O=C(CSc1nnc2scc(-c3ccc(F)cc3)n12)NCc1ccco1 | 11.6 |  |
| O=C(COC(=O)C12CC3CC(CC(C3)C1)C2)NCc1ccco1 |  | 14.1 µM (active) |
| O=S(=O)(NCCNS(=O)(=O)c1ccccc1)c1ccccc1 | -13.9 |  |
| CC(C)(C)c1ccc(C(=O)N2CCC(c3nc(-c4ccc(S(=O)(=O)N5CCCC5)cc4)no3)CC2)cc1 | 4.4 |  |
| COc1cc(C(=O)N2CCN(c3ccc(Nc4ccc(C)cc4)nn3)CC2)cc(OC)c1OC | 11.6 |  |

| SMILES | activity change, negative = inhibition [%] | Potency |
| --- | --- | --- |
| CCc1nnc(NC(=O)c2sc3nc(C)cc(COC)c3c2N)s1 | -0.594 |  |
| Cc1cccc(NC(=O)C2CCN(C(=O)NC3CCCCC3)CC2)c1 | 7.66 |  |
| Cc1cccc(NC(=O)CSc2ncc(-c3ccccc3)[nH]2)c1C | 0.698 |  |
| O=C(NCCc1ccc(Cl)cc1)c1ccc2c(c1)N(Cc1ccc(F)cc1)C(=O)CS2 | 24.1 |  |
| O=C1Cc2cc(S(=O)(=O)Nc3ccc(OC(F)(F)F)cc3)cc3c2N1CCC3 | -15.2 |  |
| O=C(NCCCO)C(=O)Nc1c2c(nn1-c1ccc(F)cc1)CSC2 | -5.48 |  |
| CC1CCCN(c2csc3ccc(F)cc3c2=O)C1 (configuration not stated) | 13.1 |  |
| CC(=O)N1CCc2cc(Br)cc(S(=O)(=O)CCC(=O)NCCc3ccc(Cl)cc3)c21 | 40.7 |  |
| CC(C)c1nc2oc3c(N4CCN(C)CC4)ncnc3c2c2c1CCC2 |  | 12.6 µM (active) |
| COc1ccc(-n2ccnc(NCCc3ccc(Cl)cc3)c2=O)cc1OC | -12 |  |
| CCC(=O)Nc1cccc(-c2nc3cc(C)ccc3o2)c1 | -23.2 |  |
| Cc1ccc(O)c(/C=N/NC(=O)COc2ccc3c(C)cc(=O)oc3c2)c1 |  | 22.4 µM (active) |
| COc1ccc(N2CCN(S(=O)(=O)c3ccc4c(c3)N(C(C)=O)CCO4)CC2)cc1 | -5.9 |  |
| CCOC(=O)c1c(NC(=O)COc2cc(C)ccc2C(C)C)sc(C)c1C | 0.757 |  |
| Cc1ccc(OCC(=O)Nc2ccc(-c3nnc(-c4ccco4)o3)cc2)cc1 |  | 14.1 µM (active) |
| N#Cc1ccsc1NC(=O)CN1CCCCC1 | 15.9 |  |
| O=C(CSc1nccn1Cc1ccc(F)cc1)NCc1ccccc1 | 2.98 |  |
| CCOc1cccc2cc(-c3cn4c(n3)sc3cc(C)ccc34)c(=O)oc12 | 50.3 |  |
| CN(C)[C@@H]1C(=O)C(C(N)=O)=C(O)[C@@]2(O)C(=O)C3=C(O)c4c(O)ccc(Cl)c4[C@@H](O)[C@H]3C[C@@H]12 |  | 8.91 µM (active) |
| Cc1cc(C)c2nc(-c3ccco3)cc(C(=O)O)c2c1 |  | 7.08 µM (active) |
| CC1CN(C(=O)N2CCC(C(=O)NCc3cccs3)CC2)c2ccccc2O1 (configuration not stated) | -7.1 |  |
| O=C(COc1ccccc1)OCc1cc(=O)n2nc(-c3cccs3)sc2n1 |  | 31.6 µM (active) |
